# From the supplement of paper PMC6555819
# Tested on: VDR:RXRa (NR concentration 270 nM, RXRa partner concentration 90 nM)
# Assay: PBM binding z-score (relative to random genomic background probes); higher = stronger binding; sequences stand for … in GC…GCGATTGACAGCGTAGAATGAAGG
# Protocol: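 Protein-binding microarray (Agilent 4x180K custom design, double-stranded 60-nt probes: 5' GC cap, 34-nt variable region, 24-nt constant primer region; full probe sequence given). Purified or IVT nuclear receptor:RXRα heterodimers (3:1 NR:RXRα, mostly 270:90 nM) or homodimers were incubated for 1 h in PBS with 2% milk and no ligand, then detected with Alexa488 antibodies. Fluorescence from o1-orientation probes (~5 replicates averaged) was converted to z-scores against 500 random hg19 background probes. Variable regions are seed direct-repeat (DR0–DR5) sites, all their single-nucleotide variants and half-site ablations.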
row,Sequence,PBM binding z-score
1,ATCGAAAGGTCGAAGGTGAGTGTACCCACCCGAA,3.05
2,CCCACTGGGCCACGAAAGGTCATTGATTCAGTGA,4.18
3,TAGCCTAGGTCATGCGGGCAAGTATAGTGTCGGC,2.21
4,CGTCAAAGTTCAACTAAGGAAACGTAAAGCACGC,4.16
5,ATCGAAAGTTCGAAGGTGAGTATACCCACCCGAA,1.29
6,CAAACTAGGTCGCCGGAAGGTCAAAGTCCGCATG,4.5
7,CGAGCGAGGGCATGAGTTGATAGCAAATGCCGAT,1.3
8,CCTAATGGGCCATTCAGAGGTCATTGATCATATG,4.1
9,AACTCTAGGTAAAAGTTCAGTGAATCCCGAGGAT,1.11
10,AGTCAAAGTTGACTAGGTAACGTAAGATTCAGCT,0.000813
11,CAAACTAGGTCACCGGAAGGCCAAAGTCCGCATG,3.23
12,GATACAGGGTCAGCTAGAGGCTAGAGTATGGAAA,2.67
13,CGTCAAAGTTCAACTAAGGTAATGTAAAGCACGC,4.8
14,TTACCGAGGTGAAGGTCGTTGATCCCTCTGTAGA,1.5
15,AATACAGGGTCACTAGGCCACAGTAGGTACGAAT,4.27
16,ACCTCTAGGTAACCAAGTTCAGTGAATGCCGAAC,3.96
17,TCAGACAGGTGAAGCTAACTCAGGTACGCAGTCG,0.334
18,ACTATTAGTTGAGACGAGGGCAACCTATAGGTTG,0.781
19,CCGACTGGGGGAAGGTTACCATAACGCACAGCCA,0.558
20,GCTATTAGTCGAAAGGGCAACCGAATGATTCTCG,0.247

row,Sequence,PBM binding z-score
1,ACAGACAGGTGATGAAGGTAGCTCAGGCTATCAT,-0.287
2,GATACAGGATCAGCTAGAGGCCAGAGTATGGAAA,-0.569
3,GCTCGGAGGACATGGTCAGAGCTTTGTCCGTAGA,-0.753
4,CTCTAAAGGTCGTGCTCAGGTGAGTATACCAAAC,3.27
5,AGAACGAGGGCTATGAGTTGATAGCACGGGTGGC,0.114
6,AGAACGAGGGTAATGAGTTGATAGCACGGGTGGC,3.47
7,CCTTACGGGTCAAGCTTATAGCACGGGTGGTACG,3.11
8,CAGCCTAGGTCAGGGCCAGTTTAGGAGGAACGTT,0.723
9,CAACCTAGGTCAAAGGTCAAAGTCGAGCCAACCA,7.01
10,CGTACTAGGTCAGAACAGGACAGTGAAGGATGAT,0.861
11,CAAACTAGGTCAATGTCAAAGTCGGTTTGTGCCA,1.58
12,TCGAGTTGGTCACGGAGGTCACACACGACGGGTA,5.91
13,CGTCCAAGTTCAATGCTAGGTCAGTGAAAGCATT,4.26
14,TCTATTAGTTGATTAGGGCAACCTAAACAGCGGA,0.744
15,CCGAGTAGGTTATGGGGCATTAAGGCAACGGTGA,0.259
16,GAAACGAGGGCAAGTTGATAGCAGAGTTTGATGG,1.51
17,CCGACTGGGGCAGAATGGTTACCATACCATCCGG,-0.638
18,CCTTACGGGTCACGAGGTTATACCACGACGAGCG,5.37
19,TTACCAAGGTGAAAGGTCGTTCATGCACGCCTTG,3.53
20,TAGACTAGGTCATTGGGCCAGTATAGTACGCATC,1.93
